Experimental findings from paper PMC4336329 (PLoS ONE, 2015) are described below.

Screen size: about 310,000 compounds; about 14,000 (4.5%) showed an effect of 50% or more. Effects have a minus sign here. Only a selection was taken, and strong results are over-represented in it overall.
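Further: peak tail current of the secondary pulse compared with the same well before compound.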

The target of this assay is human ether-à-go-go-related gene (hERG) potassium channel (human, UniProt Q12809). Kind of assay: primary screen, population patch clamp on CHO cells stably expressing hERG; higher = less effect of the substance.
Chain of human ether-à-go-go-related gene (hERG) potassium channel (Q12809 whole entry, looked up): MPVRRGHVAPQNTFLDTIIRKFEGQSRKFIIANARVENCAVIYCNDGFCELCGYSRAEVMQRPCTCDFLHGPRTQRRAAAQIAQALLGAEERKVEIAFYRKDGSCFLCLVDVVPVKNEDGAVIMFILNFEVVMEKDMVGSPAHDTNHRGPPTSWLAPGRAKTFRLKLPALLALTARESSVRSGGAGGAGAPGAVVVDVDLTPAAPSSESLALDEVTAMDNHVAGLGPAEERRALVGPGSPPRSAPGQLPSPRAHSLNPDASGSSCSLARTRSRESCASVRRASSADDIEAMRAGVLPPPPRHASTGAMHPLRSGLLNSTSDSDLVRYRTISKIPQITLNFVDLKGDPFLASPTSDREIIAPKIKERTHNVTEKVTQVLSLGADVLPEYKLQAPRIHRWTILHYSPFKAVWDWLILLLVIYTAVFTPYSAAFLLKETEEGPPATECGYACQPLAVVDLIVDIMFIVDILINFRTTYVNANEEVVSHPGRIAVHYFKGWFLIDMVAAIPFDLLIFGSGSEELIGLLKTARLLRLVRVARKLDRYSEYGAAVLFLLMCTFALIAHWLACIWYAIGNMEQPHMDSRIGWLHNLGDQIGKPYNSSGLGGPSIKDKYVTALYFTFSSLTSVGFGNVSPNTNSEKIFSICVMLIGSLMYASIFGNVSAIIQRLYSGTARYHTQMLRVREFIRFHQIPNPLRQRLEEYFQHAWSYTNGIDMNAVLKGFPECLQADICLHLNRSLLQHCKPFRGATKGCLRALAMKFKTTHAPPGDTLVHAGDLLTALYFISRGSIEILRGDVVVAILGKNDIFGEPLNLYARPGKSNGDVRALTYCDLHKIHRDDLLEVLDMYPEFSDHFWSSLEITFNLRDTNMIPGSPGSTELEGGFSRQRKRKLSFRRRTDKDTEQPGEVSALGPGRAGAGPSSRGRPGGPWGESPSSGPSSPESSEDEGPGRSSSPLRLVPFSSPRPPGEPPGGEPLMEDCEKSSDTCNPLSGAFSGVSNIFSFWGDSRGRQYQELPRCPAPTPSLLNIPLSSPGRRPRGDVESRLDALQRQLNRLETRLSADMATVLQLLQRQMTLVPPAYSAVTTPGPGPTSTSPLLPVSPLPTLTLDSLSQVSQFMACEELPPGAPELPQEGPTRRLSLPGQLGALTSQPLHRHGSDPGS
Consider `NC(=O)C1(S(=O)(=O)c2ccccc2)CCCCC1`, for which the “hERG current change (%, negative = inhibition) at 10uM” value is reported as 13.2%. On to `CCOc1ccc(NC(=O)CN2CCCC2c2cccs2)cc1S(=O)(=O)N1CCCCC1` (stereo not shown), for which the “hERG current change (%, negative = inhibition) at 10uM” value was -11.8%.

For the compound `O=C(Nc1cccnc1)c1cc(S(=O)(=O)N2CCOCC2)ccc1Br`, the “hERG current change (%, negative = inhibition) at 10uM” value was -35.8%.

Consider `Cc1ccc(C(=O)N2CCc3ccccc32)cc1`, for which the “hERG current change (%, negative = inhibition) at 10uM” value was determined as -7.42%. With `O=C1NC(=O)N(Cc2ccccc2)C1=O`, the “hERG current change (%, negative = inhibition) at 10uM” value is given as 26.4%. The result for `O=C(NC1CC1)c1ccc2c3c(cccc13)CC2` reads -2.52%; that for `COc1ccc(CC(=O)N2N=C(C)CC2(O)C(F)(F)F)cc1` (stereo not shown), 2.87%; that for `COCCNC(=S)NN(c1ccccc1)c1ccccc1`, -1.18%. Regarding `COc1cc(CN(C)CC2CCCN(CCc3ccccc3F)C2)cc(Cl)c1OC` (stereo not shown), the “hERG current change (%, negative = inhibition) at 10uM” value is -69.8%. As for `O=C(Nc1ccccc1F)c1ccc2c(c1)OCO2`, the “hERG current change (%, negative = inhibition) at 10uM” value was 15.7%. Regarding `CCOCCCNC(=O)/C(C#N)=C/c1ccccc1F`, the “hERG current change (%, negative = inhibition) at 10uM” value is listed as 23.5%. Then `O=C(NC(=S)NNC(=O)c1ccccc1O)c1cccc([N+](=O)[O-])c1`, with 26.2%. In the case of `CCOc1ccccc1NC(=O)C1CCCN1C(=O)c1cccs1` (stereo not shown), the “hERG current change (%, negative = inhibition) at 10uM” value is 7.83%. The result for `COc1ccc(-c2csc(NC(=O)CSCC(=O)Nc3cc(C)on3)n2)cc1OC` reads 1.07%; that for `CN(Cc1ccccc1)C(=O)c1[nH]cnc1C(=O)NCC(=O)OC(C)(C)C`, 10.4%.

For `COc1ccc(-c2cc(C(=O)N(C)Cc3cccc(OC)c3OC)c3ccccc3n2)cc1OC`, the “hERG current change (%, negative = inhibition) at 10uM” value was -28.8%. Turning to `O=C(CCCCCBr)N1CCC(CC2CC(c3ccc(Cl)cc3)=NO2)(C(=O)NCC2CCCCC2)CC1` (stereo not shown), the “hERG current change (%, negative = inhibition) at 10uM” value was -74.6%. Then `COc1ccc(CCNCC(=O)Nc2ccc(OC(F)F)cc2)cc1`, with -75.8%. Then `Brc1ccccc1-c1nnc(COc2ncnc3c2cnn3-c2ccccc2)o1`, with 7.27%. Then `COc1ccc(C2C3=C(CC(C)(C)CC3=O)Oc3ncn4nc(-c5cccnc5)nc4c32)cc1` (stereo not shown), with -2.59%.

In the case of `CCCCNc1ccc(S(=O)(=O)c2cccc([N+](=O)[O-])c2)cc1[N+](=O)[O-]`, the “hERG current change (%, negative = inhibition) at 10uM” value was determined as -22.2%. With `O=c1cc(-c2ccccc2)c2ccc(O)c(CN3CCCCC3)c2o1`, the “hERG current change (%, negative = inhibition) at 10uM” value stood at -8.89%.

Take `COc1ccc(-n2c(SCC(=O)Nc3cccc(C(=O)O)c3)nnc2-c2ccco2)cc1`: the “hERG current change (%, negative = inhibition) at 10uM” value was 17.7%. Then `CN1CCN(c2ccccc2NC(=O)c2ccc(Br)o2)CC1`, with -67.9%. The result for `CC(C)c1ccc(CN2CCC(C(=O)NCc3cccnc3)CC2)cc1.O=C(O)C(=O)O` reads -52.1%; that for `CC(C)NC(=O)c1sc(=S)n2c1[nH]c(=O)c1ccc(C(=O)NCCc3ccc(Cl)cc3)cc12`, 14.1%.

Take `O=S(=O)(c1ccc(Cl)cc1)N1CCN2CCCC2C1` (stereo not shown): the “hERG current change (%, negative = inhibition) at 10uM” value is listed as -6.01%. The result for `CCOc1ccc(C2=CSC3=NCCN23)cc1[N+](=O)[O-]` reads -75.5%; that for `Cc1ccc(S(=O)(=O)N2CCC(C(=O)NCCN3CCOCC3)CC2)cc1C`, 8.7%. Then `Cc1ccc2[nH]c(=O)c(CN(CCc3ccccc3)Cc3nnnn3CC3CCCO3)cc2c1` (stereo not shown), with -16%; and `O=C(Nc1cccc(NC(=O)c2ccccc2Cl)c1)c1cccs1`, with 2.54%.

On to `Cc1cc(N/N=C/c2ccc(O)cc2)c2cccc(C)c2n1`, for which the “hERG current change (%, negative = inhibition) at 10uM” value was -51.6%.

Turning to `O=C(NC1CCN(C(=S)Nc2ccc(F)cc2)CC1)c1ccco1`, the “hERG current change (%, negative = inhibition) at 10uM” value is given as -39%. Take `O=C(N/N=C/c1c(O)n(C2CC2)c(=S)[nH]c1=O)c1ccccc1O`: the “hERG current change (%, negative = inhibition) at 10uM” value is listed as 2.57%. Then `C=CCn1c(SCC(=O)Nc2cc(C)c(Cl)cc2OC)nnc1-c1ccco1`, with -23.6%; and `COc1ccc(CNCc2ccc(C(F)(F)F)cc2)cc1OC.O=C(O)C(=O)O`, with 6.54%; and `Nc1nc(NCCCN2CCOCC2)nc(Nc2ccc(Cl)cc2)c1[N+](=O)[O-]`, with 7.65%. Then `COc1ccccc1NC(=O)Nc1ccccc1C#N`, with 15.6%. Then `COc1ccc(NS(=O)(=O)c2cc(NC(=O)CC(=O)c3ccc([N+](=O)[O-])cc3)ccc2C)cc1`, with 5.94%.

In the case of `Nc1c(-c2cccc(Cl)c2)cnn1-c1cccc([N+](=O)[O-])c1`, the “hERG current change (%, negative = inhibition) at 10uM” value was -41.4%. Then `COc1cccc(-c2nn(-c3ccccc3)cc2CN(C)Cc2ccno2)c1`, with 3.65%. With `COc1ccc(C(=O)N/C(=C\c2cccc([N+](=O)[O-])c2)C(=O)Nc2cccc(C(=O)O)c2)cc1`, the “hERG current change (%, negative = inhibition) at 10uM” value is 5.3%. The result for `CCOC(=O)N1CCC(N(CCN(C)C)C(=S)Nc2ccccc2OCC)CC1` reads -8.05%.
